Reference: PubChem BioAssay (EPA / NIEHS)
Inconclusive results are not listed. Calls of active or inactive are those of the source. How the source made its calls, unless noted: active means hit-call score of the fitted dose curve at least 0.9, where 1 is the maximum; inactive means score below 0.9.

Key:
[1] = CCTE_Shafer_MEA_acute_AB: CCTE's Alamar Blue Assay for Cytotoxicity in the Neural Acute Assay, Shafer Lab (AID 2284069; active means hit-call score of the fitted dose curve at least 0.9, where 1 is the maximum;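 further: active compounds lower the viability signal compared with DMSO wells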)
Method in brief: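 Primary rat cortical neurons on MEA plates, exposed acutely after baseline recording on day 13 or 15 post-plating. Viability by CellTiter Blue resazurin reduction (1:6 reagent dilution), fluorescence 544/590 nm; loss of signal versus DMSO.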

[2] = CCTE_Shafer_MEA_acute_LDH: CCTE's Lactate Dehydrogenase Assay for Cytotoxicity in the Neural Acute Assay, Shafer Lab (AID 2284086; active means hit-call score of the fitted dose curve at least 0.9, where 1 is the maximum;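 further: active means LDH release rises above DMSO vehicle level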)
Method in brief: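 LDH released during 40 min compound exposure of primary rat cortical cultures, quantified by absorbance at 490 nm in collected medium. Fitting direction positive versus DMSO vehicle.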

[3] = CCTE_Shafer_MEA_dev_AB: CCTE's Alamar Blue Assay for Cytotoxicity in the Neural Network Formation Assay, Shafer Lab (AID 2284083; active means hit-call score of the fitted dose curve at least 0.9, where 1 is the maximum;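 further: twelve days of exposure from plating with re-dosing on DIV 5 and 9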)
Method in brief: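 Primary rat cortical neurons on PEI-coated 48-well MEA plates, 1.5 x 10^5 cells/well in laminin drop; compound exposure from day 0 of plating for twelve days, renewed at medium changes on DIV 5 and 9. Viability read as resazurin reduction by fluorescence, relative to DMSO.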

[4] = CCTE_Shafer_MEA_dev_mutual_information_norm: CCTE's Neural Network Formation Assay for Mutual Information Normalization, Shafer Lab (AID 2284091);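 on AC50: mutual information between electrodes summarised as area under curve across four recording days; potency is for a decrease in mutual information relative to DMSO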
Method in brief: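 Exposure of primary rat cortical neurons began at plating and ran to DIV 12, with full media and treatment renewal after DIV 5 and 9 recordings. Mutual information AUC (DIV 5–12) was analysed for loss versus DMSO.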

[5] = CCTE_Shafer_MEA_dev_correlation_coefficient_mean: CCTE's Neural Network Formation Assay for Mean Correlation Coefficient, Shafer Lab (AID 2284093);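 on AC50: well mean pairwise spike train correlation integrated as AUC over recording days 5 to 12; potency fitted for loss of correlation relative to DMSO vehicle wells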
Method in brief: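 Spontaneous activity recorded on days 5, 7, 9 and 12 post-plating; pairwise spike correlations are averaged across active electrodes and collapsed to an area-under-curve. Rat cortical cultures are dosed from plating through 12 days, with compound renewed at media changes.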

[6] = IUF_NPC1b_proliferation_BrdU_72hr: Leibniz Research Institute for Environmental Medicine (IUF) 72-hour Neural Progenitor Cell Bromodeoxyuridine (BrdU) Proliferation Assay (NPC1b) (AID 2284207)
Method in brief: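 Neural progenitor spheres of human fetal origin are treated for three days; BrdU added for the last 16 h is quantified by luminescence ELISA, with DMSO as baseline and EGF/FGF omission as positive control.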

[7] = IUF_NPC1a_proliferation_area_72hr: Leibniz Research Institute for Environmental Medicine (IUF) 72-hour Neural Progenitor Cell Proliferation Area Assay (NPC1a) (AID 2284208)
Method in brief: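 Proliferation read as increase in sphere area by phase-contrast imaging over 72 h continuous compound exposure (no renewal) of hNPC spheres grown with EGF/FGF at 37C, 5% CO2. Growth-factor withdrawal served as positive control; DMSO as baseline.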

[8] = IUF_NPC1_viability_72hr: Viability Assessment at 72 hours in the Leibniz Research Institute for Environmental Medicine (IUF) Neural Progenitor Cell Proliferation Assay (NPC1) (AID 2284209)
Method in brief: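 Viability was measured by resazurin-to-resorufin fluorescence (alamar blue) after 72 h of continuous exposure without compound renewal. Each well held one hNPC sphere (gestational week 16-19 fetal cortex, 0.25-0.35 mm) cultured in EGF/FGF proliferation medium at 37C and pH 7.2-7.6.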

[9] = CCTE_Mundy_HCI_Cortical_Synap_Neur_Matur_NeuriteSpotCountPerNeuriteLength: CCTE's Synaptogenesis and Neurite Maturation Assay in rat cortical cells for Neurite Spot Count per Neurite Length, Mundy Lab (AID 2284210)
Method in brief: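 Neurite-associated synapse density (synaptophysin puncta per unit neurite length) is measured by fluorescence high-content imaging in rat cortical cultures treated from DIV 7 and fixed at DIV 12, with DMSO as negative control.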

[10] = CCTE_Mundy_HCI_Cortical_Synap_Neur_Matur_BPCount: CCTE's Synaptogenesis and Neurite Maturation Assay in rat cortical cells for Branch Point Count, Mundy Lab (AID 2284211)
Method in brief: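 HCI read-out of branch points from MAP2/synaptophysin/Hoechst immunofluorescence; rat cortical cultures, AraC DIV 5, dosing DIV 7, fixed DIV 12; fit in positive direction vs DMSO baseline.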

[11] = CCTE_Mundy_HCI_Cortical_NOG_NeuriteCount: CCTE's Neurite Outgrowth Assay in rat cortical cells for Neurite Count, Mundy Lab (AID 2284212);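 further: cells fixed about two days after chemical exposure began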
Method in brief: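 Rat cortical primary cells; compound added 2 h post-plating, 1/10 dilution of working solution. Anti-betaIII-tubulin/AF488 ICC; ArrayScan neurite count vs DMSO.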

[12] = CCTE_Mundy_HCI_Cortical_NOG_NeuriteLength: CCTE's Neurite Outgrowth Assay in rat cortical cells for Neurite Length, Mundy Lab (AID 2284213)
Method in brief: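 First, rat primary cortical cells were plated and, 2 h later, given test chemical as a 1/10 dilution. Finally, βIII-tubulin immunostaining enabled automated imaging of neurite length.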

[13] = CCTE_Mundy_HCI_Cortical_Synap_Neur_Matur_NeuriteLength: CCTE's Synaptogenesis and Neurite Maturation Assay in rat cortical cells for Neurite Length, Mundy Lab (AID 2284214)
Method in brief: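 Neurite length quantified by automated high-content imaging of MAP2, synaptophysin and Hoechst staining. Rat cortical cells received chemical from DIV 7 to DIV 12 […], glial growth arrested by AraC at DIV 5; DMSO baseline.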

[14] = CCTE_Mundy_HCI_Cortical_Synap_Neur_Matur_NeuriteSpotCountPerNeuron: CCTE's Synaptogenesis and Neurite Maturation Assay in rat cortical cells for Neurite Spot Count per Neuron Count, Mundy Lab (AID 2284215)
Method in brief: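 High-content imaging counts synaptophysin puncta along MAP2-labelled neurites per neuron after chemical exposure of rat cortical cells from DIV 7 to termination at DIV 12 (AraC added DIV 5). Loss of signal relative to DMSO.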

[15] = CCTE_Mundy_HCI_Cortical_Synap_Neur_Matur_SynapseCount: CCTE's Synaptogenesis and Neurite Maturation Assay in rat cortical cells for Synapse Count, Mundy Lab (AID 2284218)
Method in brief: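 High-content imaging of synaptophysin puncta per MAP2-positive neuron (Hoechst nuclei) in rat cortical cells exposed DIV 7–12 after glial arrest with AraC at DIV 5; decrease relative to DMSO scored.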

[16] = CCTE_Mundy_HCI_Cortical_Synap_Neur_Matur_NeuriteCount: CCTE's Synaptogenesis and Neurite Maturation Assay in rat cortical cells for Neurite Count, Mundy Lab (AID 2284222);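 further: exposure from day 7 to day 12 in vitro with readout at day 12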
Method in brief: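 Rat primary cortical cells; AraC added at DIV 5, chemicals dosed with media change at DIV 7 through DIV 12. MAP2/synaptophysin/Hoechst immunostaining, high-content imaging of neurite number; fitted relative to DMSO.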

[17] = CCTE_Mundy_HCI_hN2_NOG_NeuriteCount: CCTE's Neurite Outgrowth Assay in human hN2 cells for Neurite Count, Mundy Lab (AID 2284219; active means hit-call score of the fitted dose curve at least 0.9, where 1 is the maximum)
Method in brief: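 In this morphology assay, hNP1-derived neurons received test chemical 2 h post-plating and were fixed two days later in warm paraformaldehyde/sucrose containing Hoechst 33342. Neurites, labelled by rabbit anti-βIII-tubulin (1:800) and Alexa Fluor-488 (1:500), were counted automatically.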

[18] = CCTE_Mundy_HCI_hN2_NOG_NeuriteLength: CCTE's Neurite Outgrowth Assay in human hN2 cells for Neurite Length, Mundy Lab (AID 2284220; active means hit-call score of the fitted dose curve at least 0.9, where 1 is the maximum)
Method in brief: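 Using βIII-tubulin immunofluorescence and Hoechst nuclear counterstain, this component quantifies neurite length in hNP1-derived neurons.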

[19] = CCTE_Mundy_HCI_hN2_NOG_NeuronCount: CCTE's Neurite Outgrowth Assay in human hN2 cells for Neuron Count, Mundy Lab (AID 2284221; active means hit-call score of the fitted dose curve at least 0.9, where 1 is the maximum)
Method in brief: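 Read-out is the number of betaIII-tubulin-positive neurons imaged by automated high-content analysis, with DMSO as negative control.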

[20] = TAMU_PeakParms_SingleDonor1434_Chronotropy: Texas A&M University (TAMU) 1.5-hr Human Induced Pluripotent Stem Cell (iPSC)-derived Cardiomyocytes Calcium (Ca+2) Flux Assay for Cardiotoxicity: Chronotropy (changes in peak frequency) (AID 2284217); conditions: actives raise or lower the signal
Method in brief: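 iPSC-derived cardiomyocytes (single donor 1434) dosed at 0.2, 1, 10 and 100 uM in 0.5% DMSO for 1.5 h at 37C; Ca2+ dye fluorescence gave average beat frequency. Zero-beat points removed; bidirectional fit versus DMSO, POD as EC05.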

Measured: AC50

CCCN(C1CCN(C(=O)C2CCNCC2)CC1)[C@@H]1CCc2ccc(OC)cc2C1
inactive: [1] | [2]

CCC(C)(C)C(=O)O[C@H]1C[C@@H](C)C=C2C=C[C@H](C)[C@H](CC[C@@H]3C[C@@H](O)CC(=O)O3)[C@H]21
inactive: [2] | [4]
active: [3] 1750 nM | [5] 1510 nM

CCOC(=O)c1ccc(C2CCC(NC[C@H](O)COc3ccc(O)c(NS(C)(=O)=O)c3)CC2)cc1 (stereo not given in full)
inactive: [1] | [2]

O=P(OC(CCl)CCl)(OC(CCl)CCl)OC(CCl)CCl
active: [10] 6930 nM | [14] 2980 nM | [15] 2980 nM
not listed: [17] | [18] | [19] | [20]
inactive: all other assays above

O=C(O)CCN(C1(C(=O)NO)CCCC1)S(=O)(=O)c1ccc(Oc2ccc(F)cc2)cc1
inactive: [1] | [2]

COc1ccc2sc(C(=O)Nc3nnn[nH]3)c(OC(C)C)c2c1
inactive: [1] | [2]

CNCc1ccc(NC(=O)c2c[nH]c3c2C(=O)CCC3)cc1
inactive: [3] | [5]
active: [4] 755 nM

Nc1nc2ncc(CNc3ccc(C(=O)N[C@@H](CCC(=O)O)C(=O)O)cc3)nc2c(=O)[nH]1
inactive: [4] | [5]

Cn1c(=O)c2c(ncn2C)n(C)c1=O
not listed: [2] | [3] | [6] | [7] | [8] | [20]
inactive: all other assays above

NC(=O)NO
not listed: [1] | [2] | [3] | [6] | [7] | [8] | [19]
inactive: all other assays above
